Assay [1] can be described thus: reduced OD of T4-infected AddAB+ E. coli – absorbance, E. coli V3065, T4 phage, triplicate, AddAB inhibitor project, confirmation (AID 488942;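 active = mean inhibition above a set limit taken from the earlier primary screen, cut at about 13% in these data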). To be noted: E. coli V3065 expressing H. pylori AddAB, at 11.9 µM, hits give high values.
The nature of assay [2]: reduced OD of phage-infected RecBCD+ V66 E. coli – absorbance, mutant T4 phage, counter-screen for AddAB inhibitor project (AID 488955;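 active = mean inhibition above the mean of solvent-only control wells plus 3 SD, cut at about 4% in these data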). To be noted: OD growth, at 11.9 µM, hits give high values.
The nature of assay [3]: bacterial growth inhibitors – absorbance, counter-screen for AddAB inhibitor project, confirmation (AID 488956; in the data active = inhibition above about 25%). To be noted: bacterial viability, absorbance (AddAB counterscreen); at 11.9 µM; hits give high values.
Assay [4] can be described thus: reduced OD of V66 E. coli with T4 gene 2 phage – absorbance, RecBCD inhibitor project, confirmation (AID 651982;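 active = mean inhibition over triplicates exceeding the hit threshold derived in the original primary screen, cut at about 11% in these data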). To be noted: E. coli V66 + T4 2- phage, growth OD; at 11.9 µM; hits give high values.
Assay [5] is described as follows: bacterial growth inhibition – absorbance, high throughput, counter-screen for RecBCD inhibitor project (AID 651983; in the data active = inhibition above about 20%). To be noted: E. coli viability, absorbance (OD) growth; at 11.9 µM; hits give high values.
A short description of assay [6]: reduced optical density, T4-challenged addAB+ bacteria – absorbance, E. coli V3065, T4 phage, counter-screen for RecBCD inhibitor project, confirmation (AID 651984;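 active = mean inhibition above the solvent-only control wells' mean plus 3 SD, cut at about 22% in these data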). To be noted: E. coli expressing H. pylori AddAB + T4 phage, OD growth; at 11.9 µM; hits give high values.
The target of assay [7] is Platelet-activating factor acetylhydrolase (Homo sapiens) (UniProt Q13093). Briefly: inhibition of plasma PAF acetylhydrolase – biochemical, fluorescence polarization, human, confirmation (AID 463230;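 active = mean inhibition of the triplicate above the hit cutoff set for the earlier primary screen, cut at about 25% in these data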). To be noted: recombinant pPAFAH, FP-Rh probe fluorescence polarization; at 3.39 µM; hits give high values.
For assay [8], the target named is Protein phosphatase methylesterase 1 (Homo sapiens) (UniProt Q9Y570). Briefly: human PME-1 methylesterase inhibition confirmation – biochemical, fluorescence polarization, FP-Rh probe, triplicate (AID 2171;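 active = inhibition above the hit cutoff set in the earlier primary screen, cut at about 27% in these data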). To be noted: recombinant PME-1, FP-Rh probe fluorescence polarization; at 5.9 µM; hits give high values.
The target in assay [9] is Nuclear receptor coactivator 3 (Homo sapiens) (UniProt Q9Y6Q9). Put plainly: NCOA3 GAL4-fusion reporter inhibition – cell-based, luminescence, quadruplicate, confirmation (AID 588792). To be noted: HEK293 GAL4-SRC3 luciferase reporter, at 3.6 µM, hits give high values.
For assay [10], the system named is transactivating tegument protein VP16 (Human herpesvirus 1), Gal4-VP16 luciferase reporter. Put plainly: repression of VP16-driven luciferase reporter – cell-based, luminescence, high throughput, counter-screen for SRC3 inhibitor project (AID 588794; in the data active = inhibition above about 30%). To be noted: mammalian cells, at 3.6 µM, hits give high values.
In assay [11] the target is Nuclear receptor coactivator 1 (Homo sapiens) (UniProt Q15788). Briefly: NCOA1 GAL4-fusion reporter inhibition – cell-based, luminescence, quadruplicate, confirmation (AID 588820;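 active = mean inhibition above 46.68%, the untreated control wells mean plus 3 SD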). To be noted: HEK293 GAL4-SRC1 luciferase reporter, at 3.6 µM, hits give high values.
The nature of assay [12]: repression of VP16-driven luciferase reporter – cell-based, luminescence, high throughput, counter-screen for SRC1 inhibitor project (AID 588824; in the data active = inhibition above about 25%). To be noted: cell-based VP16 transactivation luciferase luminescence; at 3.6 µM; hits give high values.

Values without a mark were called inactive. Some of the results follow. Calls of active or inactive are those of the source.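 Rule for the calls, unless noted: active = mean inhibition over 43.08%, the solvent-only control mean plus 3 SD; inactive = the rest.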

Nuclear receptor coactivator 3 (Homo sapiens), sequence (Q9Y6Q9 whole entry, looked up, the tested form may be a part): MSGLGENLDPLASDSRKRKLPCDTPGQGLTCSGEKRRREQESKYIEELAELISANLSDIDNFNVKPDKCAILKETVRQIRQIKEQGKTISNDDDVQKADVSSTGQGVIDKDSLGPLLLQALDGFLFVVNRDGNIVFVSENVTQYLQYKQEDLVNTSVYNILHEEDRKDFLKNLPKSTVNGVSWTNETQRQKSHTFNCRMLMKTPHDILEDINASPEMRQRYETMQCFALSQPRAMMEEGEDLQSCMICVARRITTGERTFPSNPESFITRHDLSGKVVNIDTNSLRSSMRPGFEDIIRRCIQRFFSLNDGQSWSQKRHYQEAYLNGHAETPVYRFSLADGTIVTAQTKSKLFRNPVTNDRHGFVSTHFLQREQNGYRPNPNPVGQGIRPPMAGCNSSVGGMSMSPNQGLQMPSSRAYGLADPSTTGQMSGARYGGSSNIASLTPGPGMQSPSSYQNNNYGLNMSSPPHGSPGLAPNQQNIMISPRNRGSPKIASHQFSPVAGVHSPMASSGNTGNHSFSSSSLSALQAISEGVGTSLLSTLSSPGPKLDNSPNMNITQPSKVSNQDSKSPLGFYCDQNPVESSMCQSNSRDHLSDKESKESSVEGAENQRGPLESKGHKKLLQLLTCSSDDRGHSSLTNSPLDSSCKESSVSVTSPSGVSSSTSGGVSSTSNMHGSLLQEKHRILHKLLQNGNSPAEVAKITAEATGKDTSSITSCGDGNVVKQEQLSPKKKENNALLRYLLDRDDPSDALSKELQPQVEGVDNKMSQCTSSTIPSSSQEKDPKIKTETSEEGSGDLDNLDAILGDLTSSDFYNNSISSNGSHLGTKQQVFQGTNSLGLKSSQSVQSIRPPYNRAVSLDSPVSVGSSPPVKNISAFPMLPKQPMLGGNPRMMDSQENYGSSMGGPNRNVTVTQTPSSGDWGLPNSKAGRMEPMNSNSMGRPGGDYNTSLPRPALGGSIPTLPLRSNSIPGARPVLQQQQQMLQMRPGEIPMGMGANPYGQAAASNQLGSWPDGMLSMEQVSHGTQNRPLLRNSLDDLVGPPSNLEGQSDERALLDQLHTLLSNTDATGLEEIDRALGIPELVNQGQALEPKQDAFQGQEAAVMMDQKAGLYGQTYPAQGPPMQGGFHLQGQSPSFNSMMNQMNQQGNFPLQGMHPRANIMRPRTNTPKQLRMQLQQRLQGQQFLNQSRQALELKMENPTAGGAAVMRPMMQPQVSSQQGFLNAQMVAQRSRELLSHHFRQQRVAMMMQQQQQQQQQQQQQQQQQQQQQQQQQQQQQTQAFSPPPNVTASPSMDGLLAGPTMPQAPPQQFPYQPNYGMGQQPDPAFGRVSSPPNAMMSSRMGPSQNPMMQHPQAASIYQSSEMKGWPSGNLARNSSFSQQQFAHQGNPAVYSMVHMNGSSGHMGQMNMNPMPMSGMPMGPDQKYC
Nuclear receptor coactivator 1 (Homo sapiens), sequence (Q15788 whole entry, looked up, the tested form may be a part): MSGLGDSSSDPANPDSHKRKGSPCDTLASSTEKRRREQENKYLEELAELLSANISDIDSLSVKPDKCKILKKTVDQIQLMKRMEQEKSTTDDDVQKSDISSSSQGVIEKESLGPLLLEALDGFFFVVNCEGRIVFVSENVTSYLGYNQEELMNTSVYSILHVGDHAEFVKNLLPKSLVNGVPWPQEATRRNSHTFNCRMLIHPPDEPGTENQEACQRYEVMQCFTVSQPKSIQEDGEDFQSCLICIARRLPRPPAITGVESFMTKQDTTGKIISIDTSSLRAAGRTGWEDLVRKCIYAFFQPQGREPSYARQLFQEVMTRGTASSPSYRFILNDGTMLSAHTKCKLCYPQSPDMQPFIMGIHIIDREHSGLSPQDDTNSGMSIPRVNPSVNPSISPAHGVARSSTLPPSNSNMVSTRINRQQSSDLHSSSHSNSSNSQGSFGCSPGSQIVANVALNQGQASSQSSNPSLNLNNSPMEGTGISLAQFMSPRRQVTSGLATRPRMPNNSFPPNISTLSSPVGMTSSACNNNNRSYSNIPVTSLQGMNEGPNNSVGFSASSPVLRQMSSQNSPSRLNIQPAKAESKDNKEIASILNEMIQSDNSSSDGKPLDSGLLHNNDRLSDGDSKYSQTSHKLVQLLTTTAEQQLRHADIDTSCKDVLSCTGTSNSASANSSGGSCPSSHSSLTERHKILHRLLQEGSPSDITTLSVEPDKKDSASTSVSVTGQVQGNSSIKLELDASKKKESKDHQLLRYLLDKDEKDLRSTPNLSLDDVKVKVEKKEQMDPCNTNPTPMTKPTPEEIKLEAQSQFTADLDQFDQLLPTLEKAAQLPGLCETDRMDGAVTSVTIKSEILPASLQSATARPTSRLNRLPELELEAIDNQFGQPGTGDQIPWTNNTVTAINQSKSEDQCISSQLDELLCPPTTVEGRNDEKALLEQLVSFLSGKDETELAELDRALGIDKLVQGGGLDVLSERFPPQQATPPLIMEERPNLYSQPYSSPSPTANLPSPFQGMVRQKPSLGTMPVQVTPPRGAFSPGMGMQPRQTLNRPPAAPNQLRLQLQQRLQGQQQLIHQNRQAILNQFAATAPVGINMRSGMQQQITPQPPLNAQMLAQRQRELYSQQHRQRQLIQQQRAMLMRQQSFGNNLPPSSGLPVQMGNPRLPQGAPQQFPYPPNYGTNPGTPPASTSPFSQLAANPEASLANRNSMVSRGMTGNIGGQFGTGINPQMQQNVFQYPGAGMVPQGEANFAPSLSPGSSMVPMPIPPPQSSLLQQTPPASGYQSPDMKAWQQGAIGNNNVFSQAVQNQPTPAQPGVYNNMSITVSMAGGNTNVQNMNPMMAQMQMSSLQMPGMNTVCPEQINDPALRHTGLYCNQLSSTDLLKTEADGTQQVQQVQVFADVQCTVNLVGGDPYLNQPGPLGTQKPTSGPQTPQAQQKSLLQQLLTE
Platelet-activating factor acetylhydrolase (Homo sapiens), sequence (Q13093 whole entry, looked up): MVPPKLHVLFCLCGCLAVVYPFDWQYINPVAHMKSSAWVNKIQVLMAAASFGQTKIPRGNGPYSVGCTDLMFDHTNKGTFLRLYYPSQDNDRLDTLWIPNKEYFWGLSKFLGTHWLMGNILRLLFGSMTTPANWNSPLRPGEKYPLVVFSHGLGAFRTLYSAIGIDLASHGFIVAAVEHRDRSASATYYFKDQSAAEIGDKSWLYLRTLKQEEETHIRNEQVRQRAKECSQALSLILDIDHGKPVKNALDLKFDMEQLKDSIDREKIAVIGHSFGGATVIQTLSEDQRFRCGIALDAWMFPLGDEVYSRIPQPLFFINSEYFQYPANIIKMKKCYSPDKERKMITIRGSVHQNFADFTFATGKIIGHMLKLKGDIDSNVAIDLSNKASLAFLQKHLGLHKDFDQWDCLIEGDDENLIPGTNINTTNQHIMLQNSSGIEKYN
Protein phosphatase methylesterase 1 (Homo sapiens), sequence (Q9Y570 whole entry, looked up, the tested form may be a part): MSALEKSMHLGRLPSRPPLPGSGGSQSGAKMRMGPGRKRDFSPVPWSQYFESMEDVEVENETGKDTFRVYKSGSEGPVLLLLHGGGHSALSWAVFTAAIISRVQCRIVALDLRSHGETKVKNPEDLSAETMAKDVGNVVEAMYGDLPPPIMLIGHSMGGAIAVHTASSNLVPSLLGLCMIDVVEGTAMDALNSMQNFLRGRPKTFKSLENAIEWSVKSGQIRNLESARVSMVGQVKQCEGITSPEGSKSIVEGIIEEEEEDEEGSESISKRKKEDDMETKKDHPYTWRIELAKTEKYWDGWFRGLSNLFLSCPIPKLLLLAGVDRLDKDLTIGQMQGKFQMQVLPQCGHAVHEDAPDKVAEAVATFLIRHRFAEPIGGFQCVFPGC

In the case of `O=[N+]([O-])c1cnc2ccc3ccccc3c2c1`, the inhibition is 103% (active) in assay [1]; 21.8% (active) in [2]; 63.5% (active) in assay [3]; 18.2% (active) in [4]; 20.3% (active) in [5]; 76.8% (active) in assay [6].

Take `NCCc1ccc(S(=O)(=O)F)cc1`: the inhibition in assay [7] was 71.9% (active).

For the compound `CC1Oc2cc3c(-c4c(O)cc(O)c5c(O)c6c(cc45)OC(C)C(C)C6=O)c(O)cc(O)c3c(O)c2C(=O)C1C` (configuration not stated), in assay [8], the inhibition is 53.6% (active).

For `O=C1CC(=O)N(Cc2ccccc2)C(=O)N1CCCCCCN1C(=O)CC(=O)N(Cc2ccccc2)C1=O`, the inhibition in assay [7] is 4.95%.

Consider `CCOC(=O)c1c(NS(=O)(=O)c2ccccc2)n(CCCOC)c2nc3ccccc3nc12`, for which, in assay [8], the inhibition is 0.94%.

As to `O=c1[nH]c2ccccc2n1C1CCN(C(CCc2ccccc2)c2nnnn2C2CCCCC2)CC1` (configuration not stated), the inhibition in assay [9] was 11.8%; in assay [10], 12.5%; in assay [11], 2.31%; in assay [12], -5.85%.

For `Cc1cc(C)cc(NC2=NCCCS2)c1`, the inhibition in [9] was -10.4%; in [10] it was 1.9%.

Consider `CSCCC(c1nnnn1-c1ccc2c(c1)OCCO2)N1CCC(n2c(=O)[nH]c3ccccc32)CC1` (configuration not stated), for which the inhibition in assay [9] was 15%; in assay [10] it was 14.7%; in assay [11] it was -22.6%; in assay [12] it was 20.9%.

For `CC1=CC2/C=C(\C)CCC(O)C(O)/C=C/C(=O)C23C(=O)NC(CC(C)C)C3C1C` (configuration not stated), the values for the inhibition in assay [9] and in assay [10] were 36% and 54.8% (active), respectively.

Regarding `C=C1C(=O)[C@@]23C[C@H]4[C@@H]5[C@@]6(C)CCC[C@@]57[C@@H]2[C@@H](O)[C@@H]1C[C@H]3[C@H]7N4C6`, the inhibition in assay [9] is 3.71%; in assay [10], 22%; in assay [11], 26.6%; in assay [12], 20.9%.

Turning to `O=c1[nH]c2ccccc2n1C1CCN(C(c2ccccc2OC(F)(F)F)c2nnnn2Cc2ccccc2)CC1` (configuration not stated), the inhibition in assay [9] is -2.46%; in [10], 2.54%; in assay [11], -29%; in assay [12], 0.5%.

Take `CCn1nc(/C=C/c2ccccc2)nc2c(=O)n(C)c(=O)nc1-2`: the inhibition in assay [9] is 39.2%; in [10], 9.67%.

Turning to `CCN(CCCl)c1cc(CN(C)C)cc(NC(=O)c2ccc(C(=O)Nc3cc(CN(C)C)cc(N(CC)CCCl)c3)cc2)c1`, the inhibition is 94.8% (active) in [9] and 92% (active) in assay [10].

For the compound `CNC(=O)c1cccn(Cc2cccc(C(F)(F)F)c2)c1=O`, the inhibition is 19.5% in [9], -23.9% in assay [10], -26.7% in assay [11] and -25.9% in [12].

With `COC(=O)C1CN(C#N)N(c2ccc(Cl)cc2)C12c1ccccc1-c1ccccc12` (configuration not stated), the inhibition is 13.6% in assay [9] and 33.5% (active) in [10].

As for `C/C(=N\Nc1ccccc1)c1c(O)[nH]c(=O)[nH]c1=O`, the inhibition is 0.35% in assay [9], 17.7% in assay [10], -2.36% in assay [11] and 13.6% in assay [12].

With `COc1ccc(-n2c(O)c(C(C)=NCCCn3ccnc3)c(=O)[nH]c2=O)cc1`, the inhibition in [9] was 31.6%; in assay [10] it was 32.6% (active).

As to `CCCCn1c(O)c(C(C)=Nc2ccc(C(=O)O)cc2)c(=O)[nH]c1=O`, the values for the inhibition in assay [9] and in [10] were 1.79% and 12.1%, respectively.

In the case of `CC(=O)c1c(C)n(C2CCCCC2)c2ccc(O)cc12`, the inhibition was 81.2% (active) in [9], 58.5% (active) in assay [10], 68.4% (active) in assay [11] and 60.2% (active) in assay [12].

For the compound `O=c1[nH]c2ccccc2n1C1CCN(C(CCc2ccccc2)c2nnnn2-c2ccc3c(c2)OCCO3)CC1` (configuration not stated), the inhibition in assay [9] was 30.3%; in [10], 48.9% (active).

Regarding `C[C@H]1CCC/C=C/C2C[C@H](O)CC2[C@H](O)/C=C/C(=O)O1` (some centres not stated), the inhibition in assay [9] was 69.2% (active); in [10] it was 80.2% (active).

With `O=C(CSC1c2ccccc2-c2ccccc21)N/N=C/c1ccccc1O`, the inhibition in assay [9] is 17.4%; in assay [10], 21.9%; in assay [11], 13.8%; in assay [12] it was 18%.

In the case of `O=c1[nH]c2ccccc2n1C1CCN(C(c2ccccc2)c2nnnn2-c2ccc3c(c2)OCCO3)CC1` (configuration not stated), the inhibition is 41.3% in assay [9], 14.1% in [10], -15.1% in assay [11] and 16.1% in assay [12].

Regarding `CSCCC(c1nnnn1Cc1ccccc1)N1CCC(n2c(=O)[nH]c3ccccc32)CC1` (configuration not stated), the inhibition is 52.8% (active) in assay [9], 46.3% (active) in [10], 36.4% in assay [11] and 44.5% (active) in assay [12].

For the compound `CC(=C1C(=O)c2ccccc2C1=O)N1CCN(CCN=Cc2c(O)n(C)c(=O)n(C)c2=O)CC1`, the inhibition in assay [9] was -8.5%; in assay [10], -5.29%.

In the case of `CNC(=O)c1cccn(Cc2cc(C(F)(F)F)cc(C(F)(F)F)c2)c1=O`, the inhibition in [9] is 28.4%; in assay [10], 11%; in assay [11], 10.9%; in [12] it was 3.5%.

As to `Cc1c(C(=O)N2CCC3(CC2)OCCO3)sc2ncnc(N3CCN(c4ccccn4)CC3)c12`, the inhibition was -7.87% in assay [9] and -13.2% in assay [10].

As to `C[C@H]1CCC[C@@H](O)CCC/C=C/c2cc(O)cc(O)c2C(=O)O1`, the inhibition in assay [9] is 61.8% (active); in assay [10], 63.4% (active); in [11] it was 29.2%; in [12] it was 56.1% (active).

On to `COC1=CC2C3Cc4ccc(OC)c(O)c4C2(CCN3C)CC1=O` (configuration not stated), for which the inhibition is 7% in assay [9] and 11.3% in [10].
